Measurements published in PubChem BioAssay (Tox21).
Values joined by “and” are separate entries in the source; they are usually repeats but may differ in a detail not shown here. Equal entries are not always repeated. Results filed as inconclusive are left out. Where a call stands in place of a potency, no number is given. Where a structure was tested more than once in an assay, its records may differ in their call. Active and inactive are the calls of the source. Unless noted, calls follow the shape of the dose curve; as a rule, active = well fitted curve in the direction sought with a large enough effect in the repeat runs; inconclusive = weak or mixed curves; inactive = no such curve, though single readings can be large; an effect the other way counts as inactive or inconclusive.

Tests used:
[1] = qHTS assay for small molecule agonists of the p53 signaling pathway (AID 651631; calls by dose curve; also: nearly all actives have a fitted effect of over 15% in size; also: potency is read from the fitted curve at half-maximal effect)
Procedure, shortened: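 Fluorescence intensity from cleaved LiveBLAzer B/G substrate (2 h, room temperature) served as the signal. Beforehand, HCT-116 reporter cells bearing p53 response elements were treated 16 h at 37 °C with DMSO-dissolved compounds.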

[2] = qHTS assay for small molecule agonists of the p53 signaling pathway - cell viability (AID 651633; calls by dose curve; also: nearly all actives have a fitted effect of over 30% in size; also: potency is read from the fitted curve at half-maximal effect)
Procedure, shortened: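 p53RE-bla cells, seeded at 4,000 per well and rested 5 h at 37 C/5% CO2, received compounds in DMSO for 16 h at 37 C. CellTiter-Glo was then added, and luminescence was read after 30 min at room temperature to gauge cytotoxicity.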

[3] = qHTS assay for small molecule disruptors of the mitochondrial membrane potential - cell viability (AID 720634; calls by dose curve; also: nearly all actives have a fitted effect of over 20% in size; also: potency is read from the fitted curve at half-maximal effect)
Procedure, shortened: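 HepG2 cells seeded overnight at 37 C, then exposed to compound or DMSO for 1 hr at 37 C, 5% CO2. m-MPI dye added, then CellTiter-Glo for 30 min at room temperature; viability read as ATP luminescence.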

[4] = qHTS assay for small molecule disruptors of the mitochondrial membrane potential (AID 720635); also: potency is read from the fitted curve at half-maximal effect
Procedure, shortened: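 HepG2 cells (2,000/well) attached overnight at 37C, then took compound for 1 hr at 37C, 5% CO2. Mito-MPS dye was added for 30 min; fluorescence was read at 490/535 nm (monomers) and 540/590 nm (aggregates).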

[5] = qHTS assay to test for compound auto fluorescence at 590 nm (red) in HepG2 cells (AID 720674)
Procedure, shortened: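 Compound auto-fluorescence is scored relative to Rose Bengal sodium, measured at 540/590 nm in live HepG2 cultures after 1 hr compound contact (37 C, 5% CO2).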

[6] = qHTS assay to test for compound auto fluorescence at 535 nm (green) in HepG2 cells (AID 720675)
[7] = qHTS assay to test for compound auto fluorescence at 460 nm (blue) in HEK293 cells (AID 720678)
Procedure, shortened: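 Triamterene serves as the blue fluorophore standard. Compound signal at 405/460 nm is read in HEK293 wells (2,000 cells, 10% dialyzed FBS) after overnight treatment at 37C.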

[8] = qHTS assay to test for compound auto fluorescence at 590 nm (red) in HEK293 cells (AID 720679)
Procedure, shortened: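 We plated HEK293 cells in 10% dialyzed FBS medium, let them adhere for 4-5 hr, then added 23 nL compound. Overnight at 37C and 5% CO2 preceded fluorescence measurement at 540/590nm.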

[9] = qHTS assay for small molecules that induce genotoxicity in human embryonic kidney cells expressing luciferase-tagged ATAD5 (AID 651632); also: nearly all actives have a fitted effect of over 15% in size; also: potency is read from the fitted curve at half-maximal effect
Procedure, shortened: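 HEK293T cells carrying a luciferase reporter tagged to ATAD5 were exposed to compound or DMSO vehicle for 16 hr at 37C, 5% CO2. Amplite was added, and after 30 min at room temperature luciferase activity was read as a marker of ATAD5 induction.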

[10] = qHTS assay for small molecules that induce genotoxicity in human embryonic kidney cells expressing luciferase-tagged ATAD5 - cell viability (AID 651634; calls by dose curve; also: nearly all actives have a fitted effect of over 25% in size)
Procedure, shortened: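 HEK293T cells expressing luciferase-tagged ATAD5 were exposed to compound or DMSO for 15.5 hr at 37C, 5% CO2. Viability was then read as live-cell protease activity by CellTiter-Fluor fluorescence after 30 min at 37C.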

For `O=C(OCc1ccccc1)c1ccccc1O`, the Potency [1] was “inactive”, the Potency [2] was “inactive” and the Potency [3] was “inactive”. For the same compound, the Potency [4] was 61.1 µM (active), the Potency [5] was “inactive” and the Potency [6] was “inactive”. The outcome [7] was “inactive” and the Potency [8] was “inactive”.

For `CCOC(=O)C(C#N)=C(c1ccccc1)c1ccccc1`, the Potency [1] was “inactive”, the Potency [9] was “inactive” and the Potency [2] was “inactive”. For the same compound, the Potency [10] was “inactive”, the Potency [5] was “inactive” and the Potency [6] was “inactive”. For the same compound, the outcome [7] was “inactive” and the Potency [8] was “inactive”.

With `CC(=O)CC/C=C(\C)CCC=C(C)C` the Potency [1] was “inactive”, the Potency [9] was “inactive” and the Potency [2] was “inactive”. The Potency [10] was “inactive”, the Potency [3] was “inactive” and the Potency [4] was “inactive”. The Potency [5] was “inactive”, the Potency [6] was “inactive” and the outcome [7] was “inactive”. For the same compound, the Potency [8] was “inactive”.

With `O=CCCCC=O` the Potency [1] was 29.8 µM (active) and 33.2 µM (active) and 61.1 µM (active), the Potency [9] was “inactive and 59 µM (active)” and the Potency [2] was “inactive”. The Potency [10] was “inactive”, the Potency [3] was “inactive” and the Potency [4] was “inactive”. For the same compound, the Potency [5] was “inactive”, the Potency [6] was “inactive” and the outcome [7] was “inactive”. For the same compound, the Potency [8] was “inactive”.

In the case of `CN(C)CCC=C1c2ccccc2CCc2ccccc21`, the Potency [1] is reported as 61.1 µM (active), the Potency [9] is reported as “inactive” and the Potency [2] is reported as “inactive”. For the same compound, the Potency [10] was “inactive”, the Potency [3] was “inactive” and the Potency [5] was “inactive”. The Potency [6] was “inactive”, the outcome [7] was “inactive” and the Potency [8] was “inactive”.

With `CCC(C)OC(=O)c1ccc(O)cc1` (configuration not stated) the Potency [1] was “inactive”, the Potency [9] was “inactive” and the Potency [2] was “inactive”. The Potency [10] was “inactive”, the Potency [4] was 24.5 µM (active) and 17.2 µM (active) and the Potency [5] was “inactive”. For the same compound, the Potency [6] was “inactive”, the outcome [7] was “inactive” and the Potency [8] was “inactive”.

With `CCCCC(CC)COC(=O)c1ccc(N(C)C)cc1` (configuration not stated) the Potency [1] was “inactive”, the Potency [9] was “inactive” and the Potency [2] was “inactive”. The Potency [10] was “inactive”, the Potency [3] was “inactive” and the Potency [4] was 8.68 µM (active) and 21.7 µM (active). The Potency [5] was “inactive”, the Potency [6] was “inactive” and the outcome [7] was “inactive”. The Potency [8] was “inactive”.

With `NNc1ccc(C(=O)O)cc1` the Potency [1] was “inactive”, the Potency [2] was “inactive” and the Potency [10] was “inactive”. The Potency [3] was “inactive”, the Potency [5] was “inactive” and the Potency [6] was “inactive”. For the same compound, the outcome [7] was “inactive” and the Potency [8] was “inactive”.

With `Cc1cccc([N+](=O)[O-])c1C` the Potency [1] was “inactive”, the Potency [9] was “inactive” and the Potency [2] was “inactive”. The Potency [10] was “inactive”, the Potency [3] was “inactive” and the Potency [4] was “inactive”. For the same compound, the Potency [5] was “inactive”, the Potency [6] was “inactive” and the outcome [7] was “inactive”. For the same compound, the Potency [8] was “inactive”.

For `CCCCOCCOCCO`, the Potency [1] was “inactive”, the Potency [9] was “inactive” and the Potency [2] was “inactive”. For the same compound, the Potency [10] was “inactive”, the Potency [3] was “inactive” and the Potency [4] was “inactive”. The Potency [5] was “inactive”, the Potency [6] was “inactive” and the outcome [7] was “inactive”. The Potency [8] was “inactive”.

In the case of `CC(C)=CCCC(C)CCO` (configuration not stated), the Potency [1] is reported as “inactive”, the Potency [9] is reported as “inactive” and the Potency [2] is reported as “inactive”. The Potency [10] was “inactive”, the Potency [3] was “inactive” and the Potency [5] was “inactive”. For the same compound, the Potency [6] was “inactive”, the outcome [7] was “inactive” and the Potency [8] was “inactive”.

In the case of `Cc1c(C(N)=O)cc([N+](=O)[O-])cc1[N+](=O)[O-]`, the Potency [1] is reported as “inactive”, the Potency [9] is reported as “inactive” and the Potency [2] is reported as “inactive”. For the same compound, the Potency [10] was “inactive”, the Potency [3] was “inactive” and the Potency [4] was “inactive”. The Potency [5] was “inactive”, the Potency [6] was “inactive” and the outcome [7] was “inactive”. The Potency [8] was “inactive”.

For `Cc1ncc[nH]1`, the Potency [1] was “inactive”, the Potency [9] was “inactive” and the Potency [2] was “inactive”. For the same compound, the Potency [10] was “inactive”, the Potency [3] was “inactive” and the Potency [4] was “inactive”. For the same compound, the Potency [5] was “inactive”, the Potency [6] was “inactive” and the outcome [7] was “inactive”. For the same compound, the Potency [8] was “inactive”.

In the case of `CN1C(C(=O)Nc2ccccn2)=C(O)c2ccccc2S1(=O)=O`, the Potency [1] is reported as “inactive”, the Potency [9] is reported as “inactive” and the Potency [2] is reported as “inactive”. The Potency [10] was “inactive”, the Potency [3] was “inactive” and the Potency [4] was 5.69 µM (active) and 4.9 µM (active). For the same compound, the Potency [5] was “inactive”, the Potency [6] was “inactive” and the outcome [7] was “inactive”. For the same compound, the Potency [8] was “inactive”.

In the case of `COc1cccc2c1C(=O)c1c(O)c3c(c(O)c1C2=O)C[C@@](O)(C(=O)CO)C[C@@H]3O[C@H]1C[C@H](N)[C@H](O)[C@H](C)O1`, the Potency [1] is reported as “inactive and 596 nM (active) and 243 nM (active)”, the Potency [9] is reported as “inactive and 376 nM (active)” and the Potency [2] is reported as “inactive”. For the same compound, the Potency [3] was “inactive”, the Potency [4] was “inactive and 2.73 µM (active)” and the Potency [5] was “inactive”. The Potency [6] was “inactive”, the outcome [7] was “inactive” and the Potency [8] was “inactive”.

In the case of `Cc1cccc(N(C)C(=S)Oc2ccc3ccccc3c2)c1`, the Potency [1] is reported as “inactive”, the Potency [9] is reported as “inactive” and the Potency [2] is reported as “inactive and 17.2 µM (active)”. The Potency [10] was “inactive”, the Potency [3] was 17.2 µM (active) and the Potency [4] was “inactive and 21.7 µM (active)”. The Potency [5] was “inactive”, the Potency [6] was “inactive” and the outcome [7] was “inactive”. The Potency [8] was “inactive”.

For `C=C(C)C(=O)OCCOC(=O)C(=C)C`, the Potency [1] was “inactive”, the Potency [9] was “inactive” and the Potency [2] was “inactive”. For the same compound, the Potency [10] was “inactive”, the Potency [3] was “inactive” and the Potency [4] was “inactive”. For the same compound, the Potency [5] was “inactive”, the Potency [6] was “inactive” and the outcome [7] was “inactive”. For the same compound, the Potency [8] was “inactive”.

With `CCC(C)(O)CCCC(C)C` (configuration not stated) the Potency [1] was “inactive”, the Potency [9] was “inactive” and the Potency [2] was “inactive”. For the same compound, the Potency [10] was “inactive”, the Potency [3] was “inactive” and the Potency [4] was “inactive”. The Potency [5] was “inactive”, the Potency [6] was “inactive” and the outcome [7] was “inactive”. The Potency [8] was “inactive”.

With `CCCCNS(=O)(=O)c1ccccc1` the Potency [1] was “inactive”, the Potency [9] was “inactive” and the Potency [2] was “inactive”. The Potency [10] was “inactive”, the Potency [3] was “inactive” and the Potency [4] was 48.6 µM (active). The Potency [5] was “inactive”, the Potency [6] was “inactive” and the outcome [7] was “inactive”. For the same compound, the Potency [8] was “inactive”.

For `O=C1c2cccc(O)c2C(=O)c2c(O)cccc21`, the Potency [1] was 19.5 µM (active), the Potency [9] was “inactive” and the Potency [2] was “inactive”. The Potency [10] was “inactive”, the Potency [3] was “inactive” and the Potency [4] was 2.37 µM (active) and 3.1 µM (active). The Potency [5] was “inactive”, the Potency [6] was “inactive” and the outcome [7] was “inactive”. For the same compound, the Potency [8] was “inactive”.

With `O=C(/C=C/c1ccccc1)OCc1ccccc1` the Potency [1] was “inactive”, the Potency [9] was “inactive” and the Potency [2] was “inactive”. For the same compound, the Potency [10] was “inactive”, the Potency [5] was “inactive” and the Potency [6] was “inactive”. For the same compound, the outcome [7] was “inactive” and the Potency [8] was “inactive”.

With `c1cc(-c2ccncc2)ccn1` the Potency [1] was “inactive”, the Potency [9] was “inactive” and the Potency [2] was “inactive”. For the same compound, the Potency [10] was “inactive”, the Potency [3] was “inactive” and the Potency [5] was “inactive”. For the same compound, the Potency [6] was “inactive”, the outcome [7] was “inactive” and the Potency [8] was “inactive”.
